Assay results taken from PubChem BioAssay AID1789 (The Scripps Research Institute Molecular Screening Center, 2009).
Out of some 290,000 compounds screened, about 2,700 (0.93%) were called active.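 Rule for the calls: active = inhibition above the screen-wide mean plus 3 SD, computed separately per campaign (cut at about 16% in these data); inactive = the rest.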 The entries come from a sample that favours actives as a whole.

Test system: Heat shock protein HSP 90 (rabbit reticulocyte lysate; luciferase refolding)
Assay: inhibitors of HSP90 chaperone activity – cell lysate, luminescence, primary screen (AID 1789);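 note: 0% = DMSO wells and 100% = 60 µM geldanamycin wells; inhibitors lower the luminescence because luciferase stays unfolded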
Settings: 3 h, at 5.6 µM, stronger effect = higher value

| SMILES | inhibition |
| --- | --- |
| CN(c1ccccc1)c1ccc([N+](=O)[O-])c2nonc12 | 3.91% (inactive) |
| COc1cccc(-c2nc3ccc(N4CCN(C)CC4)cc3[nH]2)c1 | 60.8% (active) |
| CC(C)CN1CCN(Cc2ccccc2C(F)(F)F)CC1CCO (stereo not given) | -3.13% (inactive) |
| CN1CCN(c2cc(N3CCNCC3)ccc2[N+](=O)[O-])CC1 | -3.02% (inactive) |
| CC1=CC(=Cc2sc3ccccc3[n+]2C)C=C(C)O1 | 0.85% (inactive) |
| O=c1c2ccccc2nc(-c2ccco2)n1-c1ccc(Br)cn1 | -1.12% (inactive) |
| O=c1c2ccccc2nc(/C=C/c2ccco2)n1-c1ccccc1O | 19.4% (active) |
| Cc1nc2ccc(N3CCN(C)CC3)cc2nc1C | 1.77% (inactive) |
| O=C(NC(c1ccc(Cl)cc1)P(=O)(Oc1ccccc1)Oc1ccccc1)OCc1ccccc1 (stereo not given) | 1.96% (inactive) |
| O=c1c2ccccc2nc(/C=C/c2ccc(F)cc2)n1-c1ccccc1O | -2.14% (inactive) |
